Results: article PMC5540273 (PLoS ONE, 2017)

Key:
Details in all cases: concentration: 1 μM,replicates: in singlicate; n = 1
[1] = test system: T1, ERK1
T1 construct: gene MAPK3

[2] = test system: T2, ERK2
T2 construct: gene MAPK1

[3] = test system: T3, ERK3
T3 construct: gene MAPK6

[4] = test system: T4, ERK4
T4 construct: gene MAPK4

[5] = test system: T5, ERK5
T5 construct: gene MAPK7

[6] = test system: T6, ERK8
T6 construct: gene MAPK15

[7] = test system: ERN1
[8] = test system: T7, FAK
T7 construct: gene PTK2

[9] = test system: FER
[10] = test system: FES
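Note: KINOMEscan kinase panel screen.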

| SMILES | %Inh [1] | %Inh [2] | %Inh [3] | %Inh [4] | %Inh [5] | %Inh [6] | %Inh [7] | %Inh [8] | %Inh [9] | %Inh [10] |
| --- | --- | --- | --- | --- | --- | --- | --- | --- | --- | --- |
| C[C@@H](Oc1cc(-n2cnc3cc(-c4ccncc4)ccc32)sc1C(N)=O)c1ccccc1Cl [GSK479719] | 0% | 0% | 0% | 0% | 0% | 85% | 16% | 0% | 13% | 18% |
| CCOC(=O)N1CCC(n2cnc(-c3ccc(F)cc3)c2-c2ccnc(N)n2)CC1 [SB-219952] | 0% | 0% | 0% | 8% | 0% | 0% | 19% | 0% | 20% | 0% |
| CS(=O)(=O)Nc1ccc(-c2ccnc3[nH]ccc23)cc1 [GSK993273] | 0% | 0% | 0% | 13% | 0% | 0% | 25% | 0% | 16% | 0% |
| Cc1ccn2nc(-c3ccc(F)cc3)c(-c3ccncc3)c2c1.Cl [GW457859] | 0% | 0% | 1% | 15% | 8% | 0% | 0% | 0% | 2% | 0% |
| O=C(NOCC1CC1)c1cc(Br)c(F)c(F)c1Nc1ccc(I)cc1Cl | 0% | 0% | 0% | 0% | 0% | 8% | 0% | 0% | 11% | 0% |
| Cn1ccc2ncnc(Oc3ccc(NC(=O)Nc4cccc(C(F)(F)F)c4)c(F)c3)c21 | 0% | 19% | 0% | 14% | 11% | 74% | 0% | 34% | 28% | 0% |
| C[C@@H]1CCN(C(=O)N2CCCC2)C[C@@H]1N(C)c1ncnc2[nH]ccc12 | 0% | 14% | 0% | 10% | 0% | 34% | 3% | 97.3% | 36% | 34% |
| Cc1n[nH]c2cc(Nc3ccnc(Nc4cccc(CN5CCOCC5)c4)n3)ccc12 [GW682569] | 0% | 0% | 0% | 22% | 7% | 0% | 24% | 0% | 8% | 0% |
| COc1ccc(Nc2nccc(N3CCC(NC(=O)c4cccc(C#N)c4)C3)n2)cc1 (centres unmarked) [GSK1379730] | 1% | 26% | 0% | 0% | 0% | 30% | 0% | 0% | 27% | 0% |
| NC(=O)c1ccc(-c2cc3ncnc(SCC(=O)O)c3s2)cc1 | 0% | 4% | 0% | 0% | 0% | 63% | 0% | 0% | 0% | 16% |
| O=C(Nc1n[nH]c2cc(-c3ccco3)ccc12)C1CC1 [SB-737447] | 0% | 0% | 0% | 3% | 0% | 72% | 9% | 3% | 0% | 1% |
| Cn1ccc2ncnc(Oc3ccc(NC(=O)Nc4cc(C(C)(C)C)on4)c(Cl)c3)c21 | 9% | 5% | 8% | 9% | 6% | 65% | 49% | 0% | 0% | 25% |
| CCN1CCN(CCCC(=O)Nc2n[nH]c3nc(-c4ccc(O)cc4)c(Br)cc23)CC1 [SB-731579] | 0% | 0% | 0% | 0% | 87% | 56% | 0% | 0% | 0% | 0% |
| Cc1ccc(CC(=O)N2CCc3cc(-c4cn(C)c5ncnc(N)c45)ccc32)cc1 [GSK2634758] | 12% | 6% | 0% | 0% | 0% | 0% | 11% | 0% | 19% | 0% |
| CN1CCN(CCNc2nc3cc(Oc4ccc(NC(=O)Nc5cc(C(F)(F)F)ccc5F)cc4)ccc3[nH]2)CC1.Cl.Cl [GW768504] | 0% | 0% | 0% | 0% | 0% | 69% | 0% | 11% | 20% | 9% |
| C[C@@H]1CNc2c(sc3ccc4nc(-c5ccc(O)cc5)ccc4c23)C(=O)N1 | 0% | 16% | 0% | 13% | 8% | 3% | 10% | 6% | 0% | 4% |
| CC(=O)Nc1nc2cnc(Nc3cc(NC(=O)c4cccc(CC(C)(C)C#N)c4)ccc3C)nc2s1 | 1% | 15% | 0% | 4% | 9% | 53% | 0% | 8% | 0% | 0% |

| SMILES | %Inh [1] | %Inh [2] | %Inh [3] | %Inh [4] | %Inh [5] | %Inh [6] | %Inh [7] | %Inh [8] | %Inh [9] | %Inh [10] |
| --- | --- | --- | --- | --- | --- | --- | --- | --- | --- | --- |
| CN(c1cccc(CNc2nc(Nc3ccc4c(c3)CC(=O)N4)ncc2C(F)(F)F)c1)S(C)(=O)=O | 3% | 41% | 0% | 0% | 18% | 79% | 11% | – | 65% | 62% |
| COC(=O)c1cccc(NC(=O)NC2CCN(c3ccnc(NCc4ccc(F)cc4)n3)CC2)c1 [GSK1379860] | 0% | 14% | 14% | 0% | 22% | 35% | 0% | 0% | 10% | 1% |
| NC(=O)Nc1sc(-c2ccc(F)cc2)cc1C(N)=O [GW789449] | 0% | 16% | 0% | 0% | 10% | 10% | 27% | 5% | 0% | 11% |
| c1ccc(Oc2ccc(Nc3ccnc4ccc(-c5ccccn5)cc34)cc2)cc1 [GW407034] | 0% | 83% | 4% | 0% | 0% | 31% | 0% | 0% | 18% | 0% |
| COC(=O)Nc1nc2cc(Oc3ccc(NC(=O)Nc4cc(C(F)(F)F)ccc4Cl)cc3)ccc2[nH]1.Cl [GW697465] | 0% | 0% | 6% | 0% | 0% | 90.9% | 0% | 0% | 24% | 0% |
| CN1CCN(CCCNc2nccc(-c3c(-c4ccc(F)cc4)nn4cc(C(N)=O)ccc34)n2)CC1 [GW622475] | 0% | 2% | 5% | 36% | 0% | 0% | 35% | 0% | 26% | 0% |
| CSc1nccc(-c2c(-c3ccc(F)cc3)ncn2CCCN2CCOCC2)n1.Cl [SB-217146] | 0% | 0% | 0% | 0% | 0% | 0% | 33% | 0% | 0% | 3% |
| C[C@@H](Oc1cc(-n2cnc3ccc(-c4ccncc4)cc32)sc1C(N)=O)c1ccccc1Cl [GSK483724] | 5% | 0% | 0% | 0% | 0% | 55% | 3% | 0% | 39% | 4% |
| Cl.c1ccc(Oc2ccc(Nc3ccnc4cc(-c5ccc(CN6CCNCC6)o5)ccc34)cc2)nc1 [GW567142] | 0% | 0% | 0% | 30% | 0% | 0% | 0% | 9% | 4% | 0% |
| COc1cccc(OC)c1C(=O)Nc1cccc(-c2nn3ccccc3c2-c2ccnc(Nc3cccc(F)c3)n2)c1 [GSK361065] | 1% | 6% | 1% | 9% | 2% | 3% | 10% | 1% | 24% | 20% |
| CC(=O)c1c(-c2ccncc2)[nH]c(-c2ccncc2)c1C [GW493036] | 3% | 0% | 0% | 0% | 0% | 96.5% | 0% | 0% | 2% | 0% |
| Nc1nccc(-c2ccc3c(N)n[nH]c3c2)n1 [GSK1034945] | 0% | 0% | 0% | 8% | 0% | 49% | 0% | 0% | 0% | 0% |
| Cc1cccc2c(-c3ccncc3)c(-c3ccc(F)cc3)nn12.Cl [GW461487] | 0% | 0% | 5% | 15% | 0% | 0% | 7% | 0% | 4% | 0% |
| O=C(NCC1CC1)c1ccc(-c2cc(C(=O)NC3CC3)ccc2F)cc1 [GW810445] | 0% | 0% | 0% | 0% | 1% | 0% | 0% | 3% | 0% | 0% |
| Cc1ccc(C(=O)Nc2ccc(Oc3ccc4nc(NC(=O)C5CC5)cn4c3)c(F)c2)c(=O)n1-c1ccccc1 | 0% | 0% | 0% | 0% | 0% | 34% | 0% | 3% | 75% | 48% |
| CN(c1ccccc1CNc1nc(Nc2ccc3c(c2)CC(=O)N3)ncc1C(F)(F)F)S(C)(=O)=O | 68% | 82% | 0% | 5% | 24% | 95.8% | 0% | – | 82% | 70% |
| C[C@@H](Oc1cc(-n2cnc3cc(-c4cnn(C)c4)ccc32)sc1C(N)=O)c1ccccc1Cl [GSK580432] | 0% | 0% | 10% | 10% | 0% | 64% | 3% | 0% | 38% | 18% |
